AF4-AF9 inh = inhibitors of AF4 peptide binding to AF9, primary screen, biochemical, AlphaScreen, biotin-AF4 peptide, FLAG-AF9, single point. Protein AF-9 (Homo sapiens), P42568. inhibition, % at 10 µM. 350,000 tested, 0.47% active;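 active = every replicate reaching a set inhibition limit, whatever the replicate mean, cut at about 25% in these data; inconclusive = mean inhibition reaches that limit but some replicates miss it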;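 also: 0% = plate neutral control median and 100% = total signal loss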
Target sequence (P42568 whole entry, looked up): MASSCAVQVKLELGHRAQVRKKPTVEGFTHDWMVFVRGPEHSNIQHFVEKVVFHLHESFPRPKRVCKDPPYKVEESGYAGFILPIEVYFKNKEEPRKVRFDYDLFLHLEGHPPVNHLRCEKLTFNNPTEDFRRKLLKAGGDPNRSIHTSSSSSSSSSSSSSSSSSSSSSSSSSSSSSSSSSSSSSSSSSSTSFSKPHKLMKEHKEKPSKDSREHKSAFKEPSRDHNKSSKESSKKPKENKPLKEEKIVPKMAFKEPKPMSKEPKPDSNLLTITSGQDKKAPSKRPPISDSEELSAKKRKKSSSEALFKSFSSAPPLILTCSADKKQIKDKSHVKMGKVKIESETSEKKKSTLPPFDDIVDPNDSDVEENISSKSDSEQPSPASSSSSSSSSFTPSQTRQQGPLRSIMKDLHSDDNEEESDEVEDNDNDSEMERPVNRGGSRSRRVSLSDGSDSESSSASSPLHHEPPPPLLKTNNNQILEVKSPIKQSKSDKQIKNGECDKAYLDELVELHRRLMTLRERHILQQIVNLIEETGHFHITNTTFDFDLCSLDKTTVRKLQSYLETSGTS
MITF act = activators of MITF-driven TRPM1 promoter reporter, primary screen, cell-based, SK-MEL-5, luciferase, single point | SK-MEL-5 TRPM1-promoter luciferase, 24 h; % of positive control, neutral wells = 0 | activation, % at 12.5 µM | 300,000 tested, 0.75% active;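 active = mean activation of at least 80% with every replicate also reaching 80%; inconclusive = mean reaches 80% but some replicate falls short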;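 also: 0% = neutral control wells and 100% = parthenolide positive control wells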
Wnt bcat act = Wnt/beta-catenin pathway activators, primary screen, cell-based, plate reader, single point | Wnt/beta-catenin reporter cell assay, activator | activation, % at 9.35 µM | 300,000 tested, 1.2% active | AID 743398, 2014; in the data active = activation above about 30%, passing the limit was not always enough; inconclusive = no clear call, values can overlap the other calls;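 also: 0% = neutral control wells and 100% = positive control wells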
Ecoli rRNA inh = reduced GFP signal of wild-type E. coli, primary screen, bacterial rRNA inhibitor project, GFP/RFP fluorescence, OD600, single point; E. coli WT GFP vs humanized-ribosome RFP mutants, 24 h; active compounds read low; DMSO median 0, no signal -100; GFP signal change (wild-type ribosome), % (concentration not given with the values); 350,000 tested, 1.6% active; AID 720706, 2013;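 active = significant combined selectivity score with lowered wild-type GFP, culture density cut under 30%, mutant RFP and density less affected; inactive = any of these conditions unmet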
esBAF inh = Bmi1 luciferase reporter increase in mESCs, primary screen, esBAF inhibitor project, mouse ES cells, Bmi1 luciferase knock-in, single point; 24 h; 100% = twice the neutral-well signal; reporter increase, % at 12.5 µM; 350,000 tested, 2% active; in the data active = activation above about 40%; inconclusive = no clear call, values can overlap the other calls;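 also: 0% = median of the plate's neutral control wells and 100% = double that signal; a rise in the Bmi1 reporter signal indicates esBAF inhibition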
* hit, by the source's call; ? = inconclusive; · = not tested or not shown. An excerpt weighted towards active compounds, which were near 3.7% of everything screened.

SMILES	AF4-AF9 inh	MITF act	Wnt bcat act	Ecoli rRNA inh	esBAF inh
Cc1ccc(-c2csc3nc(C(C)C)oc(=O)c23)c(C)c1	·	-9	8	-24*	-9
Cc1ccccc1-c1ccc(C(=O)Nc2cccc(F)c2)o1	2	53	27	-13	45*
Cn1nc(-c2ccccc2)c(N2CCCCC2)cc1=O	1	6	-1	-42*	·
CN(CC(=O)C(C(N)=O)c1ccccc1)c1ccccc1 (stereo not drawn)	0	·	1	-6	-11
CCN1CCSc2ccc(C(=O)Nc3ccc(NC(C)=O)cc3)cc21	4	6	-22	-12	11
CCCSc1nc(C)cc(=O)[nH]1	·	-10	-3	·	-6
CC(C)c1ccc(NC(=O)CCNC(=O)Cn2cnc3ccccc3c2=O)cc1	3	-4	-2	12	-7
Cc1ccc(-c2cc(-c3n[nH]c(=S)o3)c3ccccc3n2)cc1	6	-6	6	-18*	·
N#CSCC(=O)c1cccc2ccccc12	2	-18	10	·	-10
CC(=O)Nc1ccc(C)c([N+](=O)[O-])c1	-1	0	1	11	-10
Fc1ccc(/C=N/Nc2cc(N3CCOCC3)ncn2)cc1	-2	77	26	11	9
Cc1ccc(CSc2nc3ccncc3n2CC(=O)Nc2cc(C)cc(C)c2)cc1	-6	35	0	2	48*
N#Cc1ccc(COC(=O)c2ccc3c(c2)OCO3)cc1	-1	25	1	6	·
COc1ccc(NC(=O)CSc2nc(SC)ns2)cc1	0	108*	?	-3	56*
COc1ccc2cc(-c3cccnc3)ncc2c1	-8	97*	?	-18	33
O=C(NCC1COc2ccccc2O1)C1C2C=CC3(CN(Cc4cccs4)C(=O)C13)O2 (stereo not drawn)	·	·	-7	·	7
COc1cc(OC)c(C2=NOC(C(=O)N3CCc4ccccc4C3)C2)cc1Cl (stereo not drawn)	-10	7	-1	-26*	-6
COc1cccc(NC(=O)c2ccccc2F)c1	3	87*	?	5	38
CC(C)CC#Cc1ccc2c(c1)O[C@@H](CN(C)Cc1ccccn1)[C@H](C)CN([C@H](C)CO)S2(=O)=O	5	·	·	-23*	3
O=C(CSc1nccn1Cc1ccco1)Nc1ccc(F)cc1	1	17	-3	9	16
Cc1cccn2cc(-c3ccccc3)nc12	·	38	·	·	·
O=C(Nc1ccc2c(c1)OCO2)c1ccc(=O)[nH]n1	-1	13	-1	18	12
c1ccc(NC2=Nc3ccccc3CC2)cc1	·	?	·	·	46*
S=C(NCCCN1CCOCC1)N1CCN(c2nc(-c3ccccc3)cs2)CC1	15	-3	-4	-22*	1
COc1ccccc1OCCNC(=O)c1ccc2c(c1)CCC2	-4	?	14	-9	49*
SMILES	AF4-AF9 inh	MITF act	Wnt bcat act	Ecoli rRNA inh	esBAF inh
CN(C)C(=O)c1cccc(-c2cc(NC=O)c3ncc(-c4ccc(F)c(Cl)c4)n3c2)c1	-4	·	-3	-11	-7
Oc1sc(C=Nc2ccc(F)cc2)c2ccccc12	·	29	42*	·	28
C[C@H]1CN([C@@H](C)CO)C(=O)Cc2cc(NC(=O)Nc3cccc4ccccc34)ccc2O[C@@H]1CN(C)C(=O)Nc1ccc(C(F)(F)F)cc1	3	·	·	3	-3
CC1=C(C(=O)N2CCOCC2)C(c2cccc3ccccc23)NC(=S)N1 (stereo not drawn)	·	-10	-4	·	·
O=C(Nc1ccccc1)OCCOc1ccccc1Br	-2	·	22	17	45*
Cc1noc(C)c1NC(=O)Nc1cccc2c1O[C@H](CN(C)CC1CC1)[C@H](C)CN([C@@H](C)CO)C2=O	-1	·	·	3	·
C(=C\c1cc(/C=C/c2ccccc2)ncn1)/c1ccccc1	·	19	37*	·	55*
COc1ccc(/C=C/c2cc(O)cc(OC3OC(CO)C(O)C(O)C3O)c2)cc1 (stereo not drawn)	2	117*	49*	·	-34
Fc1ccc(/C=N/Nc2nccnc2Cl)cc1	3	·	12	1	39
CCc1cccc2c(C(=O)COC(=O)c3nccnc3N)c[nH]c12	-2	31	11	-11	79*
COc1ccc(/C=N\Nc2ccc([N+](=O)[O-])cc2)c(C(=O)O)c1OC	-5	8	1	3	-4
CCN(CC)CCn1c(SCC(=O)NCc2ccco2)nc2c(sc3ccccc32)c1=O	·	·	47*	·	2
CS(=O)(=O)N1CCc2cc(C(=O)Nc3ccc(Cl)cc3)ccc21	3	·	8	9	63*
CCCCc1nc(NCc2ccccc2)c(C#N)c2c1COC(C)(C)C2	·	-3	·	·	·
CCOC(=O)c1cccc(NC(=O)c2cccnc2)c1	·	-3	·	·	4
Cn1c(N)c(S(=O)(=O)N2CCCC2)c(=O)n(C)c1=O	-2	1	30*	15	8
CN1CCN(CCN2CCn3c2nc2ccccc23)CC1	·	17	1	·	5
S=C(NCCCn1ccnc1)Nc1ccc(Cl)cc1Cl	1	-2	0	-23*	·
O=[N+]([O-])c1ccc(OCCCOc2cccc3cccnc23)cc1	2	15	0	5	4
CC(=O)c1cccc(NC(=O)/C(=C\c2ccco2)NC(=O)c2ccco2)c1	-3	2	-2	13	-5
C=CCN1c2ccc(Br)cc2C(=O)CS1(=O)=O	0	-2	22	-21	·
O=C(NC1CCCCC1)c1cc(-c2ccc(O)cc2)on1	0	93*	-3	·	42*
CCCC(=O)Nc1c(C)nn(C(=O)CCC)c1C	·	-2	·	·	·
Cc1cc(C(=O)N(C)CC2CCCN(CCc3ccc(F)cc3)C2)c(C)o1 (stereo not drawn)	3	-13	-1	17	-6
O=C(Nc1cccc2cccnc12)c1ccc(Cl)cc1	-8	·	5	-8	45*
SMILES	AF4-AF9 inh	MITF act	Wnt bcat act	Ecoli rRNA inh	esBAF inh
Cc1ccc(OCCSc2ncccn2)c(C)c1	-7	153*	11	-16	35
O=C(Nc1nc2ccccc2s1)c1ccc2sc([C@H]3C[C@H](O)[C@@H](CO)O3)nc2c1	0	·	5	-9	55*
O=C1/C(=C\c2ccncc2)CCc2ccccc21	-1	4	4	-12	-2
CCOc1cccc2sc(N(CCCN(C)C)C(=O)c3ccc(S(=O)(=O)N(CC)Cc4ccccc4)cc3)nc12	20	-57	-2	-54	-12
Cc1cc(OCc2cc(C(=O)N3CCCCCC3)no2)cc(C)c1Cl	-2	?	35*	-33	48*
CN(Cc1ccccc1)c1oc(COc2ccccc2F)nc1C#N	20	19	1	-23	14
CC(=O)c1cccc(NC(=O)Nc2ccc3c(c2)CCC3)c1	0	97*	19	-5	66*
O=C(NC1CCS(=O)(=O)C1)c1cccc(S(=O)(=O)N2CCOCC2)c1 (stereo not drawn)	·	-1	·	·	5
Nc1nc(NCC2CCCO2)nc(Nc2ccccc2)c1[N+](=O)[O-] (stereo not drawn)	3	18	0	15	·

Assay outcomes: PubChem, Broad Institute
